Data on 8 compounds can be found in PubChem BioAssay (Tox21).

Values without a mark were called inactive. Results filed as inconclusive are left out. Activity calls are given as the source filed them. Unless noted, the call rests on the fitted dose curve; in most records, active means well fitted curve in the direction sought with a large enough effect in the repeat runs; inconclusive means weak or mixed curves; inactive means no such curve, though single readings can be large; an effect the other way counts as inactive or inconclusive.

Assay [1] concerns the target Thyrotropin receptor (Homo sapiens) (UniProt P16473). In words: qHTS assay to identify small molecule antagonists of the thyroid stimulating hormone receptor (TSHR) signaling pathway (AID 1259385; calls by dose curve; further: nearly all actives have a fitted effect of over 20% in size). In outline: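 Antagonist mode: compound-treated TSHR-expressing HEK293 cells were stimulated with 1.5 ng/mL TSH (final) in presence of Ro20-1724 for 30 min at RT. HTRF cAMP detection after 1 h; each compound tested at 15 concentrations, triplicate.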
A general note: Quantitative high-throughput screening tests each substance at several concentrations.

Assay [2] is described as follows: qHTS assay to identify small molecule agonists of the estrogen receptor alpha (ER-alpha) signaling pathway in the presence of an antagonist - cell viability counter screen (AID 1259386).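 Further: series mostly up to about 92 µM; cells exposed to compounds for 22 h at 37 °C before the viability read; nearly all actives have a fitted effect of over 30% in size.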 The method in brief: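 Cytotoxicity was measured in parallel with the ERE-luciferase agonist screen, in the same wells. The cells were VM7Luc4E2, which endogenously express ER-alpha, and treatment was with compounds plus 10.0nM ICI-182,780 for 22hr.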

In assay [3] the target is Progesterone receptor (Homo sapiens) (UniProt P06401). In words: qHTS assay to identify small molecule agonists of the progesterone receptor (PR) signaling pathway (AID 1346784; calls by dose curve; further: nearly all actives have a fitted effect of over 30% in size). In outline:
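PR-UAS-bla HEK 293T cells carrying a UAS-driven beta-lactamase reporter were seeded in medium with 2% charcoal-stripped FBS, preincubated 6 hr at 37C, then exposed to compounds in DMSO for 16 hr; agonism was read by LiveBLAzer B/G FRET fluorescence.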

Assay [4] shares this target. The assay can be described thus: qHTS assay to identify small molecule antagonists of the progesterone receptor (PR) signaling pathway (AID 1346795; active means well fitted inhibition curve with a large enough effect in the signal ratio in the repeat runs, not every such curve was filed as active; the % refers to the signal ratio). In outline: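 PR-UAS-bla HEK293T cells carrying a UAS-driven beta-lactamase reporter were plated in medium with 2% charcoal-stripped FBS and rested 6 hr at 37C. Compounds were added with 1 nM R5020 (final) for 16 hr, then FRET substrate loaded 2 hr at room temperature.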

A short description of assay [5]: qHTS assay to identify small molecule antagonists of the progesterone receptor (PR) signaling pathway - cell viability counter screen (AID 1346798). Further: series mostly up to about 92 µM; nearly all actives have a fitted effect of over 50% in size. The method in brief: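 PR-UAS-bla HEK293T cells in medium with 2% charcoal-stripped FBS were treated with compounds plus R5020 for 16 hr at 37C. Cell viability was then read by CellTiter-Glo luminescence after 30 min at room temperature in the same wells.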

The nature of assay [6]: qHTS assay to identify small molecule agonists of the progesterone receptor (PR) signaling pathway - cell viability counter screen (AID 1346799; calls by dose curve; further: nearly all actives have a fitted effect of over 45% in size). In outline: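 PR-UAS-bla HEK293T cells, 3,000 per well in medium with 2% charcoal-stripped FBS, were preincubated 6 hr at 37C, then exposed to compounds for 16 hr; viability was read as CellTiter-Glo luminescence after 30 min at room temperature.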

Assay [7] is described as follows: qHTS assay to identify small molecule agonists of the TGF-beta/Smad signaling pathway - cell viability counter screen (AID 1346829). Further: top concentration of the series differs between compounds; nearly all actives have a fitted effect of over 45% in size. The method in brief:
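Here the cytotoxicity of library compounds is measured in SBE-bla HEK 293T cells treated for 5 hr, using CellTiter-Glo added to wells already read for the beta-lactamase reporter.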

The nature of assay [8]: qHTS assay to identify small molecule agonists of the TGF-beta/Smad signaling pathway (AID 1346859; active means well fitted activation curve with a large enough effect in the signal ratio in the repeat runs, not every such curve was filed as active; the % refers to the signal ratio; further: series mostly up to about 77 µM). In outline: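 HEK 293T cells stably carrying a beta-lactamase reporter driven by the Smad binding element were seeded overnight, exposed to DMSO-dissolved compounds for 5 hr at 37 C, 5% CO2, then loaded with FRET substrate for 2 hr at room temperature.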
In assay [9] the target is Thyrotropin-releasing hormone receptor (Homo sapiens) (UniProt P34981). In words: qHTS assay to identify small molecule antagonists of the thyrotropin-releasing hormone receptor (TRHR) signaling pathway (AID 1346877; active means well fitted inhibition curve with a large enough effect in the repeat runs, not every such curve was filed as active; further: series mostly up to about 51 µM). In outline: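 Antagonism is measured as suppression of the calcium response to 1 nM TRH in TRHR-HEK293 cells that have been dye-loaded for 2 h at 37 °C after overnight plating. Each compound is tested at 15 concentrations in triplicate.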

For assay [10] the target is unchanged. The assay can be described thus: qHTS assay to identify small molecule agonists of the thyrotropin-releasing hormone receptor (TRHR) signaling pathway (AID 1346891; calls by dose curve; further: series mostly up to about 58 µM). In outline:
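TRHR-expressing HEK293 cells were plated 18 h at 37 °C/5% CO2, loaded with calcium dye 2 h at 37 °C, then given compound in DMSO; fluorescence was read kinetically for 3 min at 1 s intervals.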

Assay [11] in a line: Human pregnane X receptor (PXR) small molecule agonists, qHTS cell viability counter screen (AID 1346977). Further: nearly all actives have a fitted effect of over 50% in size. The method in brief:
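PXR-Luc HepG2 cells in medium with 5% charcoal-stripped FBS were pre-incubated 5hr, then exposed to compounds for 24hr at 37C. Viability was read in the same wells by CellTiter-Fluor fluorescence, reagent added after 23hr with a 1hr incubation.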

A short description of assay [12]: Caspase-3/7 induction in HepG2 cells by small molecules, qHTS assay (AID 1346978). Further: nearly all actives have a fitted effect of over 15% in size. In outline: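 Caspase-3/7 induction was measured by Caspase-Glo 3/7 luminescence (30 min, room temperature) after a 17 hr compound exposure of wild-type HepG2 cells seeded at 2,000 per well and pre-incubated 5 hr.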
A short description of assay [13]: Caspase-3/7 induction in CHO-K1 cells by small molecules, qHTS cell viability counter screen (AID 1346979). Further: nearly all actives have a fitted effect of over 35% in size. In outline: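 Wild-type CHO-K1 cells were seeded at 1,500 per well, rested 5hr at 37 C, then exposed to compounds in DMSO. After 16hr, CellTiter-Fluor reagent was added and fluorescence read 1hr later as the viability measure.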
Assay [14] is described as follows: Caspase-3/7 induction in CHO-K1 cells by small molecules, qHTS assay (AID 1346980). Further: nearly all actives have a fitted effect of over 15% in size. In outline: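 Luminescent Caspase-Glo 3/7 read (30min, room temperature) quantified apoptosis induction. Cells were wild-type CHO-K1, treated with compound for 17hr at 37 C and 5% CO2.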
Assay [15] in a line: Caspase-3/7 induction in HepG2 cells by small molecules, qHTS cell viability counter screen (AID 1346981). Further: series mostly up to about 92 µM; nearly all actives have a fitted effect of over 30% in size. In outline: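 Cell viability is measured as a cytotoxicity counter screen alongside the Caspase-Glo 3/7 readout in identical wells. Wild-type HepG2 cells are treated with test compounds for 16 hr at 37 C before CellTiter-Fluor addition and a 1-hr incubation.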
For assay [16], the target named is Nuclear receptor subfamily 1 group I member 2 (Homo sapiens) (UniProt O75469). In words: Human pregnane X receptor (PXR) small molecule agonists, qHTS assay (AID 1346982). Further: nearly all actives have a fitted effect of over 35% in size. Further: potency means the concentration at half of the fitted maximal effect. In outline:
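Cells: HepG2 stably carrying PXR-Luc. Medium held 5% charcoal-stripped FBS. Compounds in DMSO added after 5 hr plating, incubated 24 hr, then luminescence quantified with ONE-Glo.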

Assay [17] has as its target Nuclear receptor subfamily 1 group I member 2 (Rattus norvegicus) (UniProt Q9R1A7). The assay can be described thus: Rat pregnane X receptor (rPXR) activation by small molecules, qHTS assay (AID 1346983). Further: nearly all actives have a fitted effect of over 20% in size. As to conditions: rPXR luciferase reporter cells, One-Glo luminescence, 24 h; stronger effect = higher value. In outline: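 Luminescent readout (One-Glo luciferase, 30 min room temperature) followed 24 hr compound treatment at 37 C of rPXR cells plated 2,000 per well and preincubated 5hr; qHTS format with compounds delivered in DMSO.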

For assay [18], the target named is Nuclear receptor subfamily 1 group I member 2 (Homo sapiens) (UniProt O75469). In words: CYP3A4 induction through human pregnane X receptor (PXR) by small molecules, qHTS assay (AID 1346984). Further: nearly all actives have a fitted effect of over 40% in size. In outline:
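Quantitative HTS in DPX-2 cells, i.e. HepG2 transfected with PXR response element and CYP3A4-promoter luciferase. Compounds in DMSO incubated 24hr at 37C; then P450-Glo CYP3A4 substrate, 3uM final, 3hr; One-Glo luminescence.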

For assay [19] the target is unchanged. In words: Human pregnane X receptor (PXR) activation by small molecules, qHTS assay (AID 1346985). Further: nearly all actives have a fitted effect of over 40% in size. In outline:
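DPX-2 cells (HepG2 co-transfected with a PXR response element and a CYP3A4-promoter luciferase construct) were seeded at 2,000 per well, rested 5 hr at 37C, then exposed to DMSO-dissolved compounds for 24 hr. Activation was read as luciferase luminescence.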

Assay [20] in a line: qHTS assay to identify small molecule antagonists of the TGF-beta/Smad signaling pathway - cell viability counter screen (AID 1346824). Further: nearly all actives have a fitted effect of over 50% in size. In outline:
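Cytotoxicity counter-screen run in the same wells as the beta-lactamase Smad reporter read: CellTiter-Glo luminescence after 30 min at room temperature. HEK 293T SBE-bla cells had 5 hr compound exposure at 37 C with TGF-beta1 (0.25 ng/mL stock).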
On the % scale 0 is the no-effect control and ±100 the full control effect.

Sequence of Thyrotropin-releasing hormone receptor (Homo sapiens) (P34981 whole entry, looked up): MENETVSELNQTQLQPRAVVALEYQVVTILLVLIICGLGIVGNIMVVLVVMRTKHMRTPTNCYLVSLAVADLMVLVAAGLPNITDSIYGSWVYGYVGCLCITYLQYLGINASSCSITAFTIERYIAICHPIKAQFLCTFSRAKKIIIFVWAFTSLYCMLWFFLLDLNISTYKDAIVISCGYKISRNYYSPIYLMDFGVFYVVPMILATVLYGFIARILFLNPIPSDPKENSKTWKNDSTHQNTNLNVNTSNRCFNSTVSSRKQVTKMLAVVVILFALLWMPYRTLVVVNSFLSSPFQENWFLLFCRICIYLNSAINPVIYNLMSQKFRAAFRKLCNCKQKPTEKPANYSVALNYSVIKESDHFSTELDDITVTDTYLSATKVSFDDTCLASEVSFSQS
Sequence of Nuclear receptor subfamily 1 group I member 2 (Rattus norvegicus) (Q9R1A7 whole entry, looked up): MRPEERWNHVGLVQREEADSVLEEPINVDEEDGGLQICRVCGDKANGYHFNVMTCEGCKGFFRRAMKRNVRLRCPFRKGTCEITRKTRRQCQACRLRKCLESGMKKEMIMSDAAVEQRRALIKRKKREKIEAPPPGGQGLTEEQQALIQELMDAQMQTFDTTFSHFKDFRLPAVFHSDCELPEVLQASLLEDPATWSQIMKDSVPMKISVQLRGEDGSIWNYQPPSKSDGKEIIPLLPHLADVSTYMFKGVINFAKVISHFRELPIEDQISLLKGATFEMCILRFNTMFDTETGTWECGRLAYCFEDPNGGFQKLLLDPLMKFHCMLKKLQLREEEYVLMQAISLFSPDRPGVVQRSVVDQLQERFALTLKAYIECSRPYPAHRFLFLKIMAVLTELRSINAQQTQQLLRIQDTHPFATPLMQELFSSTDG
Sequence of Nuclear receptor subfamily 1 group I member 2 (Homo sapiens) (O75469 whole entry, looked up): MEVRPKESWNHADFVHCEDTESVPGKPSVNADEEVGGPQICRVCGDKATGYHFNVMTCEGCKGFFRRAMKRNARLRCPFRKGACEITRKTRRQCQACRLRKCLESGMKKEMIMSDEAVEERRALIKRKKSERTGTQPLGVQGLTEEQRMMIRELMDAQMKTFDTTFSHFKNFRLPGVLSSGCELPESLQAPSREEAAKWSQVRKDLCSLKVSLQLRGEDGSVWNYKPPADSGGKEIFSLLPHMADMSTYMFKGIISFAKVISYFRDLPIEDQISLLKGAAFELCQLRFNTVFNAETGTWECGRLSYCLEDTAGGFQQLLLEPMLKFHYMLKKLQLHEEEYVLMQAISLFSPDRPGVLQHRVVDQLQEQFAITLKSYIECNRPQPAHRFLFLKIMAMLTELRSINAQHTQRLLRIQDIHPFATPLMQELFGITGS
Sequence of Progesterone receptor (Homo sapiens) (P06401 whole entry, looked up): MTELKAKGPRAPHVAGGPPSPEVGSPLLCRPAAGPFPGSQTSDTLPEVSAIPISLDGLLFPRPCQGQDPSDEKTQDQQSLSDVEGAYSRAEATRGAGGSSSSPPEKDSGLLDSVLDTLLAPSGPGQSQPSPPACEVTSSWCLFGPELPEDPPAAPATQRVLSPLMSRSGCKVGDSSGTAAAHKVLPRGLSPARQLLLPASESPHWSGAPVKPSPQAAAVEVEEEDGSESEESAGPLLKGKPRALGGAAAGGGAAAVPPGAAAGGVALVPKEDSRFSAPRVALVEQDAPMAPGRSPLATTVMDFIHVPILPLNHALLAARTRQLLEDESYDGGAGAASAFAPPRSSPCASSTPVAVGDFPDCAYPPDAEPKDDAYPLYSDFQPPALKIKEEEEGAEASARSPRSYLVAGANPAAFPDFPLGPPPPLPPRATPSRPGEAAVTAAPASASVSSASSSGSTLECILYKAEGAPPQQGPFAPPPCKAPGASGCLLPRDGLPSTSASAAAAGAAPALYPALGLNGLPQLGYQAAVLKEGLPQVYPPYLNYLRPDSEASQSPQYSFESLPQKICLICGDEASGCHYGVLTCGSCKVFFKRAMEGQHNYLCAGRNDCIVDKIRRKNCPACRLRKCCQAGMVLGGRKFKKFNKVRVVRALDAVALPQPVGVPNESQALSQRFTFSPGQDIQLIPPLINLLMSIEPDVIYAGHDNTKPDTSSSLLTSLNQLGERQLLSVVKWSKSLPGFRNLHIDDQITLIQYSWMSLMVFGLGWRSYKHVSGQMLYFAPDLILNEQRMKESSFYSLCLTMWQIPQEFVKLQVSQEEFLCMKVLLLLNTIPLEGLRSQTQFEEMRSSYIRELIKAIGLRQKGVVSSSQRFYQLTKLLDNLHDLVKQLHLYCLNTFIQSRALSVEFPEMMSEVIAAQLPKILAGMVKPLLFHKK
Sequence of Thyrotropin receptor (Homo sapiens) (P16473 whole entry, looked up): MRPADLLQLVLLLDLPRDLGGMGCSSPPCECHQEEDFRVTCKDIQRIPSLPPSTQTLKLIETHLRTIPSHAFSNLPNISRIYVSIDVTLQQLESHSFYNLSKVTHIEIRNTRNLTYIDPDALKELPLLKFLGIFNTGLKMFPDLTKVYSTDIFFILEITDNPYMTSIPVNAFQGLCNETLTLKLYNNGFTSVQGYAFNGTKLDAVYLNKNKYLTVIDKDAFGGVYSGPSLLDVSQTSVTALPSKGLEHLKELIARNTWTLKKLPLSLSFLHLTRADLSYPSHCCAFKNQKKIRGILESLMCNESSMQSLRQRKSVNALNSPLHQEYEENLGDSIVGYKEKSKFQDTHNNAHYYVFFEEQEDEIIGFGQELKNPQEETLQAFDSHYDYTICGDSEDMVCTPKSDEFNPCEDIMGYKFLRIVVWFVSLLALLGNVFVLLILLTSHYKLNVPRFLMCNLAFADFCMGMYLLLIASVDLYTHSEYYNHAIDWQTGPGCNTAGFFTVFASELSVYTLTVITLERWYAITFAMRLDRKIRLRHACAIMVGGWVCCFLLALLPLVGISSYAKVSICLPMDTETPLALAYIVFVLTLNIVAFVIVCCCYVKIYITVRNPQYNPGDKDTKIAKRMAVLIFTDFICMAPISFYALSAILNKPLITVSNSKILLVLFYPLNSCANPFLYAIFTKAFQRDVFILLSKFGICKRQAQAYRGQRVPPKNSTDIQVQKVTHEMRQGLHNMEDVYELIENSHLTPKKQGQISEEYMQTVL

Consider `CCOC(=O)[C@H](CCc1ccccc1)N[C@@H](C)C(=O)N1C(=O)N(C)C[C@H]1C(=O)O`, for which the result in assay [1], in assay [7], in [8], in [9], in [10] and in [14] was inactive. For the same compound, the Potency result in [2], in [3], in [4], in assay [5], in [6] and in assay [11] was “inactive” throughout. The Potency result in assay [12], in assay [13], in assay [15], in assay [16], in assay [18] and in [19] was “inactive” in each case. Also, the max activation in assay [17] was -1.3%.
As to `N[C@@H](CCC(=O)N[C@@H](CS)C(=O)NCC(=O)O)C(=O)O`, the values for the activity change, negative = inhibition in [1] and in assay [4] were 6.72% [at 19 µM] and 1.1% [at 18.9 µM], respectively. For the same compound, the activity change, negative = cytotoxicity is 5.49% [at 19 µM] in assay [2]; 2.33% [at 18.9 µM] in [5]; 3.29% [at 19 µM] in assay [6]; 1.41% [at 15.8 µM] in [7]; 1.19% [at 19 µM] in assay [11]; 5.61% [at 19 µM] in assay [13]. Besides, the activation was -0.471% [at 19 µM] in assay [3] and 1.79% [at 15.8 µM] in assay [8]. The viability change, negative = cytotoxic in [20] is 18.5% [at 15.8 µM]. For the same compound, the caspase activation in assay [12] was -1.46% [at 19 µM]. Also, the caspase-3/7 activation in [14] is -0.229% [at 19 µM]. In addition, the max activation in assay [17] is 3.38%.
Turning to `CN=C(NC#N)Nc1ccc(C2=NNC(=O)CC2C)cc1` (stereo not drawn), the result in assay [1], in assay [7] and in [8] was inactive. For the same compound, the Potency result in assay [2], in assay [3], in [4], in assay [5], in [6] and in assay [11] was “inactive” throughout. For the same compound, the Potency result in assay [12], in assay [13], in assay [15] and in [16] was “inactive” in each case.
`NS(=O)(=O)c1cc2c(cc1Cl)CN(C1CCCCC1)C2=O`: the call in assay [1], in assay [20], in assay [7], in assay [8], in assay [9] and in assay [10] was inactive. Moreover, in assay [14], the compound was called inactive. Besides, the Potency result in [2], in assay [3], in assay [4], in [5], in assay [11] and in [12] was “inactive” throughout. Besides, the Potency result in assay [13] and in [15] was “inactive” in each case. Besides, the Potency in assay [16] is 29.8 µM (active).
With `CC(C)(C)c1nnc(NS(=O)(=O)c2ccc(N)cc2)s1`, the result in assay [1], in assay [20], in assay [7], in [8] and in [14] was inactive. Moreover, the Potency entry in assay [2], in assay [3], in assay [4], in assay [5], in assay [6] and in assay [11] was “inactive” in each case. Besides, the Potency entry in [12], in assay [13], in [15] and in [16] was “inactive” each time.
For `Cc1ccccc1OCC(O)CO` (stereo not drawn), the result in assay [1], in assay [7], in assay [8] and in assay [14] was inactive. The Potency entry in [2], in assay [3], in assay [4], in assay [5], in [6] and in [11] was “inactive” throughout. In addition, the Potency result in assay [12], in assay [13] and in [15] was “inactive” throughout. Further, the max activation in assay [17] was -0.0648%.
Take `O=C1c2ccccc2C(=O)c2cc(S(=O)(=O)O)ccc21`: the compound was called inactive in assay [1], in [20], in assay [7], in assay [8], in assay [9] and in [10]. In addition, the call in assay [14] was inactive. Moreover, the Potency entry in assay [2], in assay [3], in [4], in assay [5], in [11] and in [12] was “inactive” each time. Also, the Potency result in assay [13] and in assay [15] was “inactive” in each case. Besides, the Potency in [16] was 48.7 µM (active).
With `CCCN1C[C@H](CSC)C[C@@H]2c3cccc4[nH]cc(c34)C[C@H]21`, the call in assay [1], in [20], in [7], in [9], in assay [10] and in [14] was inactive. Further, the Potency entry in [2], in assay [3], in assay [4], in [5], in assay [6] and in assay [11] was “inactive” in each case. The Potency entry in assay [12], in assay [13], in [15] and in assay [16] was “inactive” in each case.
